From PubChem BioAssay (EPA / NIEHS) come the findings set out here.

Activity calls are given as the source filed them. How the source made its calls: active means hit-call score of the fitted dose curve at least 0.9, where 1 is the maximum; inactive means score below 0.9.

Holding throughout (conditions): mRNA level, 48 h; actives raise or lower the signal
Read-out in experiment [1]: Insulin Like Growth Factor 1 (IGF1), IGF1 (gene 3479)
The experiment is described as follows: LTEA_HepaRG_IGF1: Life Technologies and Expression Analysis (LTEA) Assay for Insulin Like Growth Factor 1 (IGF1) using HepaRG (AID 2283506). A digest of the protocol: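 Differentiated human HepaRG cells were dosed for 48 h in serum-free induction medium with 0.5% DMSO, eight half-log concentrations up to 100 uM, in duplicate. IGF1 mRNA was quantified by qRT-PCR normalized to ACTB, GAPDH, POLR2A; bidirectional fitting versus DMSO.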

Read-out in experiment [2]: Intercellular Adhesion Molecule 1 (ICAM1), ICAM1 (gene 3383)
As to the kind of experiment: LTEA_HepaRG_ICAM1: Life Technologies and Expression Analysis (LTEA) Assay for Intercellular Adhesion Molecule 1 (ICAM1) using HepaRG (AID 2283507). A digest of the protocol: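 Differentiated HepaRG cells in serum-free induction medium were exposed in duplicate for 48 h to eight half-log concentrations up to 100 uM in 0.5% DMSO. Transcript levels were measured by qRT-PCR normalized to ACTB, GAPDH and POLR2A; bidirectional fits relative to DMSO.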

Read-out in experiment [3]: Insulin-like growth factor-binding protein 1 (IGFBP1), IGFBP1 (gene 3484)
The experiment is described as follows: LTEA_HepaRG_IGFBP1: Life Technologies and Expression Analysis (LTEA) Assay for Insulin-like growth factor-binding protein 1 (IGFBP1) using HepaRG (AID 2283508). In short, it runs like this: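 Differentiated human HepaRG cells in serum-free induction medium were exposed in duplicate for 48 h to eight concentrations, top 100 uM with half-log dilutions, in 0.5% DMSO. Transcript levels came from qRT-PCR normalised to ACTB, GAPDH and POLR2A, fitted bidirectionally against DMSO.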

Read-out in experiment [4]: Interleukin 6 (IL6), IL6 (gene 3569)
The experiment is described as follows: LTEA_HepaRG_IL6: Life Technologies and Expression Analysis (LTEA) Assay for Interleukin 6 (IL6) using HepaRG (AID 2283509). In short, it runs like this: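 Differentiated human HepaRG cells, plated 48 h then switched to serum-free induction medium, were exposed in duplicate for 48 h to eight half-log concentrations up to 100 uM in 0.5% DMSO. IL6 mRNA measured by qRT-PCR, normalized to ACTB/GAPDH/POLR2A.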

Read-out in experiment [5]: Interleukin 6 Receptor (IL6R), IL6R (gene 3570)
The experiment is described as follows: LTEA_HepaRG_IL6R: Life Technologies and Expression Analysis (LTEA) Assay for Interleukin 6 Receptor (IL6R) using HepaRG (AID 2283510).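 On AC50: TaqMan qRT-PCR signal normalized to ACTB GAPDH and POLR2A housekeeping genes.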 A digest of the protocol:
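Differentiated human HepaRG cells, plated 48 h then switched to serum-free induction medium, were dosed in duplicate for 48 h at eight half-log concentrations up to 100 uM in 0.5% DMSO. IL6R mRNA quantified by qRT-PCR, normalized to ACTB/GAPDH/POLR2A; bidirectional fit versus DMSO.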

Read-out in experiment [6]: Keratin 19 (KRT19), KRT19 (gene 3880)
The experiment is described as follows: LTEA_HepaRG_KRT19: Life Technologies and Expression Analysis (LTEA) Assay for Keratin 19 (KRT19) using HepaRG (AID 2283512). In short, it runs like this:
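Differentiated human HepaRG cells, plated 48 h, were exposed in duplicate for 48 h in serum-free induction medium to eight half-log concentrations up to 100 uM in 0.5% DMSO. KRT19 mRNA was quantified by qRT-PCR, normalized to ACTB, GAPDH and POLR2A, and fitted bidirectionally versus DMSO.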

Read-out in experiment [7]: JUN Transcription Factor, JUN (gene 3725)
The experiment is described as follows: LTEA_HepaRG_JUN: Life Technologies and Expression Analysis (LTEA) Assay for JUN Transcription Factor using HepaRG (AID 2283513). A digest of the protocol:
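Differentiated HepaRG cells were exposed to chemicals for 48 h in serum-free induction medium, 8 concentrations from 100 uM in half-log steps, 0.5% DMSO vehicle, in duplicate. JUN mRNA was quantified by TaqMan qRT-PCR, normalized to ACTB, GAPDH, POLR2A.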

Read-out in experiment [8]: Lipase C (LIPC), LIPC (gene 3990)
The experiment is described as follows: LTEA_HepaRG_LIPC: Life Technologies and Expression Analysis (LTEA) Assay for Lipase C (LIPC) using HepaRG (AID 2283514). A digest of the protocol:
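Differentiated human HepaRG cells in serum-free induction medium were exposed in duplicate for 48 h to eight concentrations (top 100 uM, half-log steps, 0.5% DMSO). LIPC mRNA was quantified by TaqMan qRT-PCR, normalized to ACTB, GAPDH and POLR2A, with bidirectional fitting versus DMSO.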

Read-out in experiment [9]: Lipoprotein lipase (LPL), LPL (gene 4023)
As to the kind of experiment: LTEA_HepaRG_LPL: Life Technologies and Expression Analysis (LTEA) Assay for Lipoprotein lipase (LPL) using HepaRG (AID 2283515). In short, it runs like this:
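Differentiated human HepaRG cells in serum-free induction medium were exposed in duplicate for 48 h to eight half-log concentrations (top 100 uM) in 0.5% DMSO. LPL mRNA was quantified by TaqMan qRT-PCR, normalized to ACTB, GAPDH and POLR2A.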

Read-out in experiment [10]: MicroRNA 122 (MIR122), gene 406906
As to the kind of experiment: LTEA_HepaRG_MIR122: Life Technologies and Expression Analysis (LTEA) Assay for MicroRNA 122 (MIR122) using HepaRG (AID 2283516). Further: the transcript read is the microRNA miR-122. A digest of the protocol:
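Differentiated human HepaRG cells were exposed 48 h in serum-free induction medium to eight half-log concentrations (top 100 uM, 0.5% DMSO). Transcript level was measured by TaqMan qRT-PCR, normalized to ACTB, GAPDH and POLR2A, and fitted bidirectionally versus DMSO.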

Read-out in experiment [11]: matrix metalloproteinase-10 (MMP10), MMP10 (gene 4319)
As to the kind of experiment: LTEA_HepaRG_MMP10: Life Technologies and Expression Analysis (LTEA) Assay for matrix metalloproteinase-10 (MMP10) using HepaRG (AID 2283517). A digest of the protocol:
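HepaRG, collagen I, ~100,000 cells/well; serum-free induction medium; 48 h exposure, duplicate, 8-pt half-log to 100 uM, 0.5% DMSO. Readout: TaqMan qRT-PCR, normalized to ACTB/GAPDH/POLR2A; bidirectional fit vs DMSO.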

Read-out in another experiment: MYC, MYC (gene 4609)
The experiment is described as follows: LTEA_HepaRG_MYC: Life Technologies and Expression Analysis (LTEA) Assay for MYC using HepaRG (AID 2283518). In short, it runs like this: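 Differentiated human HepaRG cells, plated 48 h then switched to serum-free induction medium, were exposed in duplicate for 48 h to 8-point half-log series up to 100 uM in 0.5% DMSO. MYC mRNA measured by qRT-PCR, normalized to ACTB/GAPDH/POLR2A.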

Read-out in experiment [12]: Paternally Expressed 10 (PEG10), PEG10 (gene 23089)
As to the kind of experiment: LTEA_HepaRG_PEG10: Life Technologies and Expression Analysis (LTEA) Assay for Paternally Expressed 10 (PEG10) using HepaRG (AID 2283520). In short, it runs like this:
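Differentiated HepaRG cells, plated 48 h then switched to serum-free induction medium, were exposed in duplicate for 48 h to eight half-log concentrations topping at 100 uM in 0.5% DMSO. PEG10 mRNA was quantified by TaqMan qRT-PCR, normalised to ACTB, GAPDH and POLR2A.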

Read-out in experiment [13]: Nuclear factor NF-kappa-B p105 subunit (Homo sapiens) (UniProt P19838)
As to the kind of experiment: LTEA_HepaRG_NFKB1: Life Technologies and Expression Analysis (LTEA) Assay for Nuclear Factor Kappa B Subunit 1 (NFKB1) using HepaRG (AID 2283521).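 On outcome: TaqMan qRT-PCR transcript normalised to ACTB GAPDH and POLR2A housekeeping genes.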 In short, it runs like this: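 NFKB1 transcript was measured by TaqMan qRT-PCR on Fluidigm arrays, normalised to three housekeeping genes and fitted in both directions against 0.5% DMSO. HepaRG cells were dosed in duplicate for 48 h in serum-free induction medium, eight half-log steps from 100 uM.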

Read-out in experiment [14]: Protein phosphatase 2A (PPP2R4), PTPA (gene 5524)
The experiment is described as follows: LTEA_HepaRG_PPP2R4: Life Technologies and Expression Analysis (LTEA) Assay for Protein phosphatase 2A (PPP2R4) using HepaRG (AID 2283522). In short, it runs like this: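 Differentiated HepaRG cells in serum-free induction medium were exposed in duplicate for 48 h to eight concentrations, top 100 uM with half-log dilutions, in 0.5% DMSO. PPP2R4 mRNA was quantified by TaqMan qRT-PCR, normalized to ACTB, GAPDH and POLR2A.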

Read-out in experiment [15]: Phosphatase and tensin (PTEN), PTEN (gene 5728)
The experiment is described as follows: LTEA_HepaRG_PTEN: Life Technologies and Expression Analysis (LTEA) Assay for Phosphatase and tensin (PTEN) using HepaRG (AID 2283523). In short, it runs like this:
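Differentiated human HepaRG cells, plated 48 h then switched to serum-free induction medium, were exposed in duplicate for 48 h to eight half-log concentrations up to 100 uM in 0.5% DMSO. PTEN mRNA measured by TaqMan qRT-PCR, normalized to ACTB/GAPDH/POLR2A, bidirectional fit versus DMSO.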

Read-out in experiment [16]: solute carrier (SLC22A1), SLC22A1 (gene 6580)
As to the kind of experiment: LTEA_HepaRG_SLC22A1: Life Technologies and Expression Analysis (LTEA) Assay for solute carrier (SLC22A1) using HepaRG (AID 2283524). In short, it runs like this: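 Human HepaRG cells were plated 48 h, switched to serum-free induction medium, then exposed in duplicate for 48 h to 8-point half-log series from 100 uM in 0.5% DMSO. SLC22A1 mRNA measured by qRT-PCR, normalized to ACTB/GAPDH/POLR2A, fitted bidirectionally versus DMSO.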

Read-out in experiment [17]: Pyruvate Dehydrogenase Kinase 4 (PDK4), PDK4 (gene 5166)
As to the kind of experiment: LTEA_HepaRG_PDK4: Life Technologies and Expression Analysis (LTEA) Assay for Pyruvate Dehydrogenase Kinase 4 (PDK4) using HepaRG (AID 2283525). A digest of the protocol:
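Differentiated human HepaRG cells, pre-cultured 48 h, were exposed in duplicate for 48 h in serum-free induction medium to eight half-log concentrations up to 100 uM in 0.5% DMSO. PDK4 mRNA was quantified by qRT-PCR, normalized to ACTB, GAPDH and POLR2A, bidirectional fitting versus DMSO.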

Chain of Nuclear factor NF-kappa-B p105 subunit (Homo sapiens) (P19838 whole entry, looked up): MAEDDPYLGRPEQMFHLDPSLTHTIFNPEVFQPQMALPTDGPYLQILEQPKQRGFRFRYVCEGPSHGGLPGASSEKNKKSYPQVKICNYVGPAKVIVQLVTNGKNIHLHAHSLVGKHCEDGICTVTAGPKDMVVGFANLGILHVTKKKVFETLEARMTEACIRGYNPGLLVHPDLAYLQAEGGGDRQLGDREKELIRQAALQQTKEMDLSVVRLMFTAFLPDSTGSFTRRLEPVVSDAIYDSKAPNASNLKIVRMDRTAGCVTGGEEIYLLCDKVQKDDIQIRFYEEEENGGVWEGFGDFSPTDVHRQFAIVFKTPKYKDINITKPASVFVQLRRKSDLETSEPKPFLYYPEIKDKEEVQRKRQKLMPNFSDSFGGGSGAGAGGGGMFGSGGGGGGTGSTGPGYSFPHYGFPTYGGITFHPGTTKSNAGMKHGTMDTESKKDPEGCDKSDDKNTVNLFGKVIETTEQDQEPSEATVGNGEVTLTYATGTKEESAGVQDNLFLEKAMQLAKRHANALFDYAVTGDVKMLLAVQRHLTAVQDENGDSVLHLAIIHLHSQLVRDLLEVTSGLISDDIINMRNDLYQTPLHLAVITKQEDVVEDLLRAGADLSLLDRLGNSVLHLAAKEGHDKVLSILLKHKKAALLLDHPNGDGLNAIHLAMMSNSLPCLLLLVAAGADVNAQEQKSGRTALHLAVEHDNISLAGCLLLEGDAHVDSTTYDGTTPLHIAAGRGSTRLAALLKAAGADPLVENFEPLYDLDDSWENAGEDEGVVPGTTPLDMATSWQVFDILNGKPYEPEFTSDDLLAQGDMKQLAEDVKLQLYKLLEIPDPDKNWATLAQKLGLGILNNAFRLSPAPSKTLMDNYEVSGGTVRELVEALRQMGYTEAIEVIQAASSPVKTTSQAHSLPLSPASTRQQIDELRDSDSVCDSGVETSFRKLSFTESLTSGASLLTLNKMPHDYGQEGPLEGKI

On to `CCCCCCCCCCO`, for which the result in experiment [1], in experiment [2], in [3], in [4], in experiment [5] and in experiment [6] was inactive. Further, the outcome was “inactive” in experiment [7]; “inactive” in [8]; “inactive” in [9]; “inactive” in experiment [10]; “inactive” in experiment [11]; “inactive” with MYC, MYC (gene 4609). Besides, the compound was classed as inactive in experiment [12], in experiment [13], in [14], in experiment [15], in experiment [16] and in [17].
By AC50 is commonly meant the concentration at which the activity in the assay is half-maximal. Turning to `CN[C@H]1CC[C@@H](c2ccc(Cl)c(Cl)c2)c2ccc(S(N)(=O)=O)cc21`, the AC50 in experiment [1] was 87.7 µM (active); in experiment [2], 74.8 µM (active); in [3] it was 57.7 µM (active); in experiment [4] it was 77.4 µM (active); in experiment [5], 50 µM (active); in experiment [6], 10.9 µM (active). Moreover, the concentration at half-maximal activity (AC50) is 94.5 µM (active) in [7]; 15.8 µM (active) in experiment [8]; 11.9 µM (active) in experiment [9]; 66.4 µM (active) in [11]; 81.4 µM (active) in experiment [13]; 84.5 µM (active) in experiment [14]. Also, the half-maximal activity concentration (AC50) in experiment [16] is 22.4 µM (active); in experiment [17] it was 83 µM (active). Besides, the outcome in [10] was “inactive”; with MYC, MYC (gene 4609), “inactive”; in experiment [12] it was “inactive”; in experiment [15] it was “inactive”.
For `CCCCOC(=O)CCCCCCCCC(=O)OCCCC`, the compound was classed as inactive in experiment [1], in experiment [2], in [3], in experiment [4], in experiment [5] and in experiment [6]. Besides, the outcome is “inactive” in experiment [7]; “inactive” in [8]; “inactive” in experiment [9]; “inactive” in experiment [10]; “inactive” in [11]; “inactive” with MYC, MYC (gene 4609). Also, the compound was called inactive in experiment [12], in experiment [13], in experiment [14], in experiment [15], in experiment [16] and in [17].
As for `CCCCCCCCCCCCCO`, the result in experiment [1], in [2], in [3], in [4], in experiment [5] and in experiment [6] was inactive. Moreover, the outcome is “inactive” in [7]; “inactive” in experiment [8]; “inactive” in [9]; “inactive” in experiment [10]; “inactive” in experiment [11]; “inactive” with MYC, MYC (gene 4609). Also, the call in experiment [12], in experiment [14], in experiment [15], in experiment [16] and in [17] was inactive.
